Consider 17 compounds from PubChem BioAssay.

Values without a mark were called inactive. The source made the active and inactive calls.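 How the source made its calls: active means fluorescence slope higher than the sample average by over 3 SD (cut at about -0.22 in these data, passing the limit was not always enough); inactive means the rest.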

This experiment deals with Voltage-gated potassium channel subunit beta-2 (Rattus norvegicus) (UniProt P62483). In words: inhibitors of rat Kvbeta2 reductase activity – biochemical, NADPH fluorescence, primary screen (AID 622).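 Further: slope of raw intensity against log time taken from 70 to 1610 s.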 To be noted: recombinant KvBeta, 4-cyanobenzaldehyde reduction, at 10 µM, stronger effect = higher value.
Chain of Voltage-gated potassium channel subunit beta-2 (Rattus norvegicus) (P62483 whole entry, looked up): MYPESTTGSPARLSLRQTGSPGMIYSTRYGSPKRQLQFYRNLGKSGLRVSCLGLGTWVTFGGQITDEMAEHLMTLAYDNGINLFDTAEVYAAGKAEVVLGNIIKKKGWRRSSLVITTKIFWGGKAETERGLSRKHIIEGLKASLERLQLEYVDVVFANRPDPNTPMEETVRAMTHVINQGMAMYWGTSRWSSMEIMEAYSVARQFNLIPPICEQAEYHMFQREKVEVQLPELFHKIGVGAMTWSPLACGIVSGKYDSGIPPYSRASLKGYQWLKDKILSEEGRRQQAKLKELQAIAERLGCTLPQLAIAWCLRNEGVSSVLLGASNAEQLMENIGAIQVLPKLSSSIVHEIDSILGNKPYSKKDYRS
Turning to `NS(=O)(=O)c1ccc(NC(=O)CSc2nnc(Cc3cccs3)n2-c2ccccc2)cc1`, the fluorescence slope was -0.45.

Take `O=C(O)CSc1ncn[nH]1`: the fluorescence slope was -0.454. With `Cc1ccc2c(C(=O)CN3CCSCC3)c(C)[nH]c2c1`, the fluorescence slope is -0.386. Then `COc1cccc(CC(=O)Nn2c(C)nc3ccccc3c2=O)c1`, with -0.395; and `Cc1nnc(SCc2cccc(Oc3ccccc3)c2)n1N`, with -0.384. With `CC(CCc1ccccc1)NC(=O)C1CCN(S(=O)(=O)c2cnc[nH]2)CC1` (configuration not stated), the fluorescence slope was -0.367. The result for `Cc1ccc(C)n1-c1ccc(-n2cnnn2)cc1` reads -0.366. Regarding `CC(OC(=O)CNC(=O)C12CC3CC(CC(C3)C1)C2)C(=O)Nc1ccc(N2CCOCC2)cc1` (configuration not stated), the fluorescence slope was -0.448.

Consider `CC(C)CC(c1nnnn1C(C)(C)C)N1CCN(C2CCCC2)CC1` (configuration not stated), for which the fluorescence slope was -0.33. Consider `CCOC(=O)C1=C(c2ccccc2)N2CCS(=O)(=O)N=C2S1`, for which the fluorescence slope is -0.271.

Turning to `CCOC(=O)Nc1ccc2c(c1)N(C(=O)CCN1CCOCC1)c1ccccc1S2`, the fluorescence slope was -0.37. For the compound `c1cnc(NCCNc2ncccn2)nc1`, the fluorescence slope is -0.346. Consider `CN(C)C(=O)COc1ccc2cc(-c3ccccc3)c(=O)oc2c1`, for which the fluorescence slope was -0.00785.

With `COc1ccc(COC(=O)c2n[nH]c3ccccc23)cc1F`, the fluorescence slope is -0.444. Then `Cc1cc(C(=O)COC(=O)CCc2nc3ccccc3s2)c(C)n1C`, with -0.454; and `Cn1c(=O)cc(SCC(=O)NCc2cccnc2)c2ccccc21`, with -0.31; and `CSc1ccc(-c2cc(=O)c3ccccc3o2)cc1`, with -0.00698 (active).
